Bioassay records as filed in PubChem.
NALP1 inh – NALP1 inflammasome inhibitors in reconstituted yeast, colorimetric, S. cerevisiae, triplicate retest. S. cerevisiae NALP1/ASC/caspase-1 growth, X-gal OD620, 72 h. 280,000 tested, 0.61% active. inhibition, % at 10 µM; in the data active means inhibition mostly above about 24%, no sharp cut-off; inactive means mostly below about 32%
tim23-1 inh – growth inhibitors of tim23-1 mutant yeast, primary screen, luminescence, uHTS | S. cerevisiae tim23-1 growth, BacTiter-Glo luminescence, 24 h | inhibition, % at 20 µM | 330,000 tested, 1.3% active | AID 463212, 2010;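 active means growth inhibition of the mutant yeast at or above 50%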;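 further: temperature-sensitive mutant grown at 25 °C; plate controls were DMSO-treated mutant yeast for no effect and medium wells lacking yeast for full effect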
TIM10 inh – growth inhibitors of isogenic TIM10 control yeast, primary screen, counter-screen for tim10-1 yeast inhibitor project, luminescence, uHTS; S. cerevisiae TIM10 strain growth, BacTiter-Glo luminescence, 24 h; inhibition, % at 10 µM; 330,000 tested, 1.4% active;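 active means inhibition of 40% or more at the single tested concentration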;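 further: wild-type TIM10 isogenic control strain grown at permissive 25 °C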
tim10-1 inh – growth inhibitors of tim10-1 mutant yeast, primary screen, luminescence, uHTS. S. cerevisiae tim10-1 ts strain growth, BacTiter-Glo, 24 h. inhibition, % at 20 µM. 330,000 tested, 2.2% active. AID 463190, 2010;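 active means inhibition of at least 40%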;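 further: mutant grown at 25 °C; 0% = DMSO wells with yeast and 100% = wells holding no yeast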
NLRP3 yeast inh – NALP3 inflammasome inhibitors in reconstituted yeast, primary screen, luminescence, uHTS; Yeast reconstituted NLRP3/ASC/caspase-1, beta-gal luminescence, 24 h; inhibition, % at 10 µM; 330,000 tested, 0.39% active;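 active means inhibition of 50% or more; inactive means inhibition below 50%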;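 further: plate controls were induced DMSO wells for no effect and uninduced yeast grown without galactose for full effect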
NALP3 yeast conf – NALP3 inhibitors retested in yeast, confirmation, luminescence, single concentration; shares compounds with NLRP3 yeast inh; yeast expressing human NALP3; inhibition, % at 10 µM; 1,300 tested, 81% active; AID 435006, 2010; in the data active means inhibition above about 48%
Casp1 ASC ctr – CASP1-PYCARD signaling inhibition in yeast, confirmatory test, counterassay for NLRP3 inhibitor program, one-dose | shares compounds with NLRP3 yeast inh | yeast expressing Caspase-1-ASC, luminescence counter screen | inhibition, % at 10 µM | 1,000 tested, 66% active | AID 488784, 2010
NALP3 yeast rt – NALP3 inhibitors in yeast, repeat test, confirmation, luminescence, single concentration, retest | shares compounds with NLRP3 yeast inh | yeast expressing human NALP3, luminescence read-out | inhibition, % at 10 µM | 1,000 tested, 53% active | AID 488794, 2010
tim10-1 conf – growth inhibitors of tim10-1 mutant yeast, confirmation, single concentration, luminescence, S. cerevisiae; inhibition, % at 20 µM; shares compounds with tim10-1 inh; 7,400 tested, 56% active; S. cerevisiae tim10-1 ts strain growth, BacTiter-Glo, 24 h; AID 463213, 2010;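 active means inhibition of yeast growth at or above a set limit in either of two repeat tests at 20 µM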;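 further: tim10-1 mutant grown at permissive 25 °C to find synthetic lethal compounds; 0% = DMSO yeast wells and 100% = medium wells without yeast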
tim10 confirm – growth inhibitors of wild-type TIM10 yeast, confirmation, counter-screen for tim10-1 synthetic lethality project, single concentration, luminescence, S. cerevisiae; 4,600 tested, 63% active; AID 463215, 2010; inhibition, % at 10 µM; S. cerevisiae tim10 strain growth, BacTiter-Glo luminescence, 24 h; shares compounds with TIM10 inh;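 active means inhibition of yeast growth at or above a set limit in either of two replicates at 10 µM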;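 further: this counterscreen used the strain with wild-type TIM10; 0% = yeast with DMSO and 100% = medium wells lacking yeast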
tim23-1 conf – tim23-1 mutant yeast growth inhibitors, confirmation, luminescence, single concentration. shares compounds with tim23-1 inh. S. cerevisiae tim23-1 growth, BacTiter-Glo luminescence, 24 h. inhibition, % at 20 µM. 4,400 tested, 83% active. AID 463218, 2010;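 active means inhibition above about 39% in either of two replicate wells at 20 µM, limit read from the data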;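 further: temperature-sensitive tim23-1 mutant grown at 25 °C; 0% = DMSO wells with yeast and 100% = medium wells without yeast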
Active calls of the source: *; x = no result given. A selection: hits, their analogues and other compounds. The true share with any hit is near 4%. Unless noted, no stated cut-off is given here; in the data, active means inhibition above about 50%; inactive means the rest.

SMILES	NALP1 inh	tim23-1 inh	TIM10 inh	tim10-1 inh	NLRP3 yeast inh	NALP3 yeast conf	Casp1 ASC ctr	NALP3 yeast rt	tim10-1 conf	tim10 confirm	tim23-1 conf
COc1ccc(C)cc1N(CC(=O)Nc1ccc2c(c1)OCCO2)S(C)(=O)=O	-4	0	-15	-10	14	x	x	x	x	x	x
COc1ccc(OC)c(C(=O)c2coc3ccc(OC(C)=O)cc23)c1	32	39	27	38	20	x	x	x	x	x	x
Cc1ccc(NC(=O)c2ccccc2)cc1C	x	59*	46*	20	52*	75*	40	42	x	23	64*
Cc1cc(C(=O)COc2cccnc2[N+](=O)[O-])c(C)n1Cc1cccs1	-10	-14	0	10	13	x	x	x	x	x	x
Cc1nc2ccccc2c(=O)n1NC(=O)c1ccco1	7	10	0	0	14	x	x	x	x	x	x
O=C(CCNc1ccccc1)c1cccc([N+](=O)[O-])c1	19	19	13	24	7	x	x	x	x	x	x
CCOc1cc(/C=C\[N+](=O)[O-])ccc1OCC(=O)Nc1ccccc1C	0	58*	56*	13	58*	25	x	x	x	13	78*
Cc1ccc2nc(N/N=C\c3ccc([N+](=O)[O-])o3)nc(-c3ccccc3)c2c1	-5	67*	1	23	57*	44	43	33	x	x	14
O=C(Nc1nsc(-c2ccccc2)n1)c1cccs1	x	68*	34	33	54*	65*	40	49	x	x	53*
COc1cccc(-n2c(-c3ccccc3)c[nH]c2=S)c1	-2	7	12	-9	35	x	x	x	x	x	x
O=C(Nc1cccc(F)c1)c1ccccc1	2	50*	53*	11	60*	84*	68*	68*	x	47*	66*
Cc1cc(C)c(C#N)c(SCc2nc3ccccc3[nH]2)n1	16	28	44*	0	54*	44	36	41	x	36*	x
Nc1nncn1C(=O)CCc1ccccc1	12	11	7	16	6	x	x	x	x	x	x
O=C(Nc1ccc2c(c1)ncn2C1CCCCC1)c1ccco1	-4	51*	66*	36	53*	70*	55*	52*	x	53*	77*
CCOC(=O)Cc1ncccc1C(=O)Nc1ccc(Oc2ccccc2)cc1	-2	39	9	6	27	x	x	x	x	x	x
CCOC(=O)c1cccc(NC(=O)c2cccs2)c1	14	57*	65*	36	61*	79*	51*	53*	x	57*	80*
Cc1ccc2oc(=O)c3cnn(CC(=O)N(CCCN4CCOCC4)Cc4ccco4)c3c2c1	2	12	10	17	11	x	x	x	x	x	x
O=C(Oc1c(-c2ccccc2)c(=O)n2c3c(cccc13)CC2)c1ccc(Cl)cc1	5	48	25	33	1	x	x	x	x	x	x
CCCCCCCCCCCCCCCC[N+](C)(C)CCN(Cc1ccc(OC)cc1)c1ncccn1	x	93*	95*	97*	52*	21	x	x	98*	99*	96*
